Data as given in PubChem BioAssay (NCATS).
Inconclusive results are not listed. Active and inactive are the calls of the source. Calls come from the whole dose curve; as a rule, active = well fitted activation curve with a large enough effect; inconclusive = small, poorly fitted or top-dose-only effect; inactive = no such curve, though single readings can be large or run the other way.

biological target: Cellular tumor antigen p53 (Homo sapiens) (UniProt P04637); test: Primary qHTS for small molecule compounds that upregulate eGFP-tagged delta133p53alpha (in N-terminal) cells. (AID 2060322); conditions: NCI-H358 eGFP-delta133p53alpha fluorescence, 24 h; activation: active compounds read high;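 note: series mostly up to about 56 µM; 0% = DMSO vehicle and 100% = reference activator; nearly all actives have a fitted effect of over 75% in size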
Sequence (P04637 whole entry, looked up): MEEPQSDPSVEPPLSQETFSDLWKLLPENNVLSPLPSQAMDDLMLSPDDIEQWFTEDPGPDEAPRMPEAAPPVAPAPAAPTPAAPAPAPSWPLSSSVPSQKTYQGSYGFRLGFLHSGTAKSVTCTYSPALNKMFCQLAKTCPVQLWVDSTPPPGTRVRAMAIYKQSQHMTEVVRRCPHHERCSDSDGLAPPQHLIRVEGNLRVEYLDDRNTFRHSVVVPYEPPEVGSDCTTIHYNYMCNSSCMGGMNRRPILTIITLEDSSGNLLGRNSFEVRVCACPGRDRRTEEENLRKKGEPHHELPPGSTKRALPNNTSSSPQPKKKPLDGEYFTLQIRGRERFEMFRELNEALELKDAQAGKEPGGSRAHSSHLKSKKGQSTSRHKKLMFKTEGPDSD
Summary of the method: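 NCI-H358 cells pre-induced 24 h with 10 ng/ml doxycycline to express N-terminal eGFP-delta133p53alpha, then dosed 24 h at 37C without doxycycline; fixed, Hoechst-stained, GFP intensity by laser scanning cytometry, normalized to DMSO (0%) and 57.5 uM 5-azacytidine (100%).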

Structure (SMILES)	activation
CC1(C)CC[C@]2(C(=O)O[C@@H]3O[C@H](CO[C@@H]4O[C@H](CO)[C@@H](O)[C@H](O)[C@H]4O[C@@H]4O[C@H](CO)[C@@H](O)[C@H](O)[C@H]4O)[C@@H](O)[C@H](O[C@@H]4O[C@H](CO)[C@@H](O)[C@H](O)[C@H]4O)[C@H]3O)CC[C@]3(C)C(=CCC4[C@@]5(C)CC[C@@H](O)[C@@](C)(C(=O)O[C@@H]6O[C@H](CO)[C@@H](O)[C@H](O)[C@H]6O)C5CC[C@]43C)[C@@H]2C1 (stereo partly drawn)	-7.63% (inactive)
C[C@@H]1CC[C@H]2C(C)(C)[C@H](O)[C@H](O)C[C@]2(C)[C@@]12Cc1c(O)cc3c(c1O2)CNC3=O	-3.82% (inactive)
COC1CC(O[C@H]2CC[C@@]3(C)C(=CC[C@]4(O)C3[C@H](O)[C@@H](O)[C@]3(C)[C@@H]([C@H](C)O)CC[C@@]34O)C2)OC(C)C1OC1CC(OC)C(OC2CC(OC)C(OC3OC(C)C(OC4OC(CO)C(O)C(O)C4O)C(OC)C3O)C(C)O2)C(C)O1 (stereo partly drawn)	-4.58% (inactive)
CC(=O)OC1C(OC(=O)c2ccccc2)C2C(=C(C)CCC2(C)C)C23CCC(C)(C2)C(=O)CC13 (stereo not drawn)	-13% (inactive)
CC(C)=CCc1cc2c(cc1O)OC[C@H]1c3ccc(O)cc3O[C@@H]21	-3.82% (inactive)
CS/C=C/C(=O)O[C@@H]1CCC2=CC(=O)C(=C(C)C)C[C@]2(C)[C@H]1C	-1.79% (inactive)
CC(=O)NC(C(=O)OC1CCC(C)(C)C2CC=C3C(=O)OCC3(O)C12C)C(C)C (stereo not drawn)	-16.8% (inactive)
CO[C@H]1C[C@@H]2CC[C@@H](C)[C@@](O)(O2)C(=O)C(=O)N2CCCC[C@H]2C(=O)O[C@H]([C@H](C)C[C@@H]2CC[C@H](n3cnnn3)[C@H](OC)C2)CC(=O)[C@H](C)/C=C(\C)[C@@H](O)[C@@H](OC)C(=O)[C@H](C)C[C@H](C)/C=C/C=C/C=C/1C	1% (inactive)
